The results in this text go back to PubChem BioAssay.

Calls of active or inactive are those of the source.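 How the source made its calls: active means inhibition above the hit cutoff set in the earlier primary screen (cut at about 27% in these data); inactive means the rest.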

Chain of Protein phosphatase methylesterase 1 (Homo sapiens) (Q9Y570 whole entry, looked up): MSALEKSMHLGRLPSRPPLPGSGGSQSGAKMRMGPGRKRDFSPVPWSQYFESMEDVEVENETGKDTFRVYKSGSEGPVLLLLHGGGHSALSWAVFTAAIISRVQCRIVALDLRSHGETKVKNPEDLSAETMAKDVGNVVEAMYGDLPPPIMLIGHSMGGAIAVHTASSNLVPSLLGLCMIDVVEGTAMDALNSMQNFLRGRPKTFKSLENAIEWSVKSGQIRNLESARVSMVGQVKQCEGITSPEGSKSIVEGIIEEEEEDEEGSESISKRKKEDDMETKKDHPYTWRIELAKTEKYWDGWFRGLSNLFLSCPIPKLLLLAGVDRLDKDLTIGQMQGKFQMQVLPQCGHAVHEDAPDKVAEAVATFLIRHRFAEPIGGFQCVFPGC

This test has as its target Protein phosphatase methylesterase 1 (Homo sapiens) (UniProt Q9Y570). Nature of the test: human PME-1 methylesterase inhibition confirmation – biochemical, fluorescence polarization, FP-Rh probe, triplicate (AID 2171).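 Further: 0% = enzyme with DMSO and 100% = wells lacking PME-1.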 Conditions: recombinant PME-1, FP-Rh probe fluorescence polarization; at 5.9 µM; active compounds read high. For orientation: Polarisation of emitted light reports the rotation of a fluorescent probe.
What is called inhibition is the change of the read-out against control, counted positive when it falls. In the case of `O=C(Nc1ccc(N2CCOCC2)cc1)Nc1ccc2nc(-c3ccco3)c(-c3ccco3)nc2c1`, the inhibition is 39.5% (active).

Take `COc1ccc(C(=O)c2oc3ccc(OC)cc3c2N)cc1`: the inhibition is 29.6% (active).

For the compound `Cc1ccccc1NC1=C/C(=N\S(=O)(=O)c2cccs2)c2ccccc2C1=O`, the inhibition is 38.4% (active).

`CCNc1cc(O)ccc1C`: the inhibition is 2.02% (inactive).

Turning to `CNS(=O)(=O)c1cc(C(=O)OCC(=O)NC2CCCc3ccccc32)ccc1Cl` (stereo not given), the inhibition is 24.4% (inactive).

For `Nc1ccc(N2CCCCC2)c2nonc12`, the inhibition was 11.3% (inactive).

With `C/C(=N/Nc1nc(-c2ccccc2F)nc2ccccc12)c1ccccc1O`, the inhibition was 3.91% (inactive).

On to `O=C1CN(C(=O)c2cc3ccccc3oc2=O)C(c2ccccc2)c2cc(F)ccc2N1` (stereo not given), for which the inhibition was 18.1% (inactive).

As for `O=[N+]([O-])c1ccc(N/N=C/c2ccccc2O)cc1`, the inhibition was 10.8% (inactive).

Turning to `O=C(CNc1cccc2ccccc12)N/N=C/c1cccc(Oc2ccccc2)c1`, the inhibition is 31.1% (active).

As to `O=[N+]([O-])c1cc(S(=O)(=O)Nc2cccc(C(F)(F)F)c2)ccc1-n1nnc2ccccc21`, the inhibition is 18.7% (inactive).

As for `CCOc1cc(CNc2ccc(O)cc2)ccc1OCc1ccc(Cl)cc1Cl`, the inhibition was 13.2% (inactive).

With `COc1cccc(NC(=O)Nc2ccc3c(c2)N(C)C(=O)CS3)c1`, the inhibition was 9.42% (inactive).

For `O=C(O)c1ccc(N/N=C/c2cn(Cc3ccccc3F)c3ccccc23)cc1`, the inhibition was 93.4% (active).

With `COc1ccc(/C=N/Nc2cc(C)nc3ccc(Br)cc23)cc1`, the inhibition was 12.9% (inactive).

On to `COc1cccc(N=Nc2c(=O)[nH]n3c(=O)c4c([nH]c23)CCC4)c1`, for which the inhibition was 36.8% (active).

Take `O=C1Nc2ccc(Br)cc2C12NNc1ccccc1O2` (stereo not given): the inhibition is 38.5% (active).

As for `Cc1cc(N/N=C/c2ccc(O)cc2O)nc(-c2ccccc2O)n1`, the inhibition was 39.8% (active).

With `CCOc1ccc(C(=O)NC(C)CCc2ccccc2)cc1` (stereo not given), the inhibition was -6.46% (inactive).

In the case of `Cc1noc(NS(=O)(=O)c2ccc(NC(=O)Nc3ccc(Cl)c(Cl)c3)cc2)c1C`, the inhibition was -8.57% (inactive).

As for `Cc1c(C(=O)OC/C(O)=C(\C#N)c2nc3ccccc3[nH]2)oc2ccccc12`, the inhibition was -5.29% (inactive).

In the case of `CC(C)Oc1ccc(S(=O)(=O)N2CCCCC2)cc1NC(=O)CN1C(=O)NC(C)(c2ccccc2)C1=O` (stereo not given), the inhibition was 42.6% (active).

For `CCNc1ccc2noc3c2c1C(=O)c1ccccc1-3`, the inhibition is 87.6% (active).

Turning to `O=c1[nH]nc(CNc2ccc(O)cc2)c2ccccc12`, the inhibition is 8.74% (inactive).

Turning to `C/C(=N\Nc1ccccc1C(=O)O)c1ccncc1`, the inhibition was 1.32% (inactive).

As to `O=C(N/N=C/c1c[nH]c2ccccc12)c1cc(-c2cccc3ccccc23)n[nH]1`, the inhibition is 2.43% (inactive).

For the compound `Nc1cc(C(=O)O)c(N)c2c1C(=O)c1ccccc1C2=O`, the inhibition was 96.8% (active).

Consider `CC1=CN2C(=N)/C(=C/c3ccc([N+](=O)[O-])o3)C(=O)N=C2S1`, for which the inhibition is -6.58% (inactive).

Consider `COc1cc2cc3c(N)c(C(=O)NCc4ccco4)sc3nc2cc1OC`, for which the inhibition was 110% (active).

On to `Cc1c(O)ccc(/C(Cc2ccc3ccccc3n2)=N\O)c1O`, for which the inhibition is 53.5% (active).

In the case of `N#CCC(=O)Nc1ccc(C(=O)OCC(=O)Nc2ccccc2Sc2ccccc2)cc1`, the inhibition was -19% (inactive).

Consider `Brc1ccc(C2Nc3cccc4cccc(c34)N2)s1`, for which the inhibition was 20.5% (inactive).

For `Nc1c(C(=O)Nc2cccc(C(=O)O)c2)sc2nc3c(cc12)CCCC3`, the inhibition is 30.8% (active).

Take `CCC(=O)NC(c1cccs1)c1cc([N+](=O)[O-])c2cccnc2c1O` (stereo not given): the inhibition is 25.9% (inactive).

In the case of `O=C(NC(C(=O)N/N=C/c1cc([N+](=O)[O-])ccc1O)c1n[nH]c(=O)c2ccccc12)c1ccccc1` (stereo not given), the inhibition is 58.3% (active).

For the compound `CCN(CC)S(=O)(=O)c1cc(NC(=O)C(C)N2CCN(c3ccccn3)CC2)ccc1C` (stereo not given), the inhibition was 18.6% (inactive).

For `O=C(N/N=C/c1c[nH]c2ccccc12)c1cc(-c2ccc3ccccc3c2)n[nH]1`, the inhibition is 10.8% (inactive).

With `COCCCNc1c2c3c(cccc3[nH]c1=O)C(=O)c1ccccc1-2`, the inhibition is 133% (active).

Take `COC(=O)N1C(=O)[C@](c2ccccc2)(C(C)C)N1C(=O)OC`: the inhibition is 23.3% (inactive).

Regarding `CCO[C@@H]1OC(C(=O)N2CCN(Cc3ccccc3)CC2)=C[C@H](c2cn(C(C)=O)c3ccccc23)[C@H]1CCCO`, the inhibition was 75.4% (active).
